Measurements from PubChem BioAssay (NCATS).
Values without a mark were called inactive. Inconclusive results are not listed. Where a call stands in place of a potency, no number is given. Where a structure was tested more than once in an assay, its records may differ in their call. Active and inactive are the calls of the source. Unless noted, the call rests on the fitted dose curve; in most records, active means well fitted curve in the direction sought with a large enough effect; inconclusive means small, poorly fitted or top-dose-only effect, or another doubt; inactive means no such curve, though single readings can be large; an effect the other way counts as inactive or inconclusive.

Columns and labels:
[1] = Inducers of the Endoplasmic Reticulum Stress Response (ERSR) in human glioma: Validation (AID 504836)
Outline: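 Stably transfected U87-MG glioma cells carrying a GRP78-based luciferase sensor; 16 h compound incubation. Luminescence end-point read 10 min after Bright-Glo addition at room temperature.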

[2] = biological target: ATPase family AAA domain-containing protein 5 (Homo sapiens) (UniProt Q96QE3); experiment: Validation screen for small molecules that inhibit ELG1-dependent DNA repair in human embryonic kidney (HEK293T) cells expressing luciferase-tagged ELG1 (AID 493107);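 further: cells co-treated with the DNA-damaging agent 5-fluorouridine alongside compound; series mostly up to about 46 µM; inhibitors lower the ELG1-luciferase luminescence signal; nearly all actives have a fitted effect of over 70% in size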
Outline: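 ELG1-luciferase HEK293T reporter; 5-fluorouridine + compound/DMSO, 16 hr, 37 °C, 5% CO2; ONE-Glo 30 min RT; luminescence read, qHTS format.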

[3] = qHTS for Inhibitors of Cell Surface uPA Generation: Validation Assay (AID 493164);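 further: RAW 264.7 macrophage cells exposed to compound for 18 h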
Outline: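 Compounds are titrated over seven points (2.45 nM–38.3 uM final) onto pre-plated RAW 264.7 cells and incubated for 18 h. Retained intracellular ATP, measured with ATP-Lite, indicates blocked lethal factor entry.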

[4] = biological target: Galactokinase (Homo sapiens) (UniProt P51570); experiment: qHTS Validation Assay for Inhibitors of Human Galactokinase (GALK) (AID 493189)
Outline: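 Compounds were pin-transferred into ATP buffer, then GALK-galactose mix was added (final 5 nM enzyme, 100 uM galactose, 35 uM ATP). After 1 h at room temperature, remaining ATP was measured luminescently.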

[5] = Validation screen for small molecules that induce DNA re-replication in SW480 colon adenocarcinoma cells (AID 504364)
Outline: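 Read-out: total Hoechst intensity of nuclei by fluorescence scanning imager; hits raise the fraction of nuclei with elevated DNA content. Cells received compound for 48 hr at 37 C before a 40 min stain.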

[6] = biological target: phosphoglycerate mutase (Leishmania major) (UniProt Q4Q090); experiment: qHTS Validation Assay to Find Inhibitors of Phosphoglycerate Mutase (AID 504548);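 further: end-point luminescence from Kinase-GloPlus after the PGAM reaction; series mostly up to about 58 µM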
Outline: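 Inhibition of L. major PGAM was assessed by Kinase-GloPlus luminescence following a 45-minute room-temperature reaction with enzyme at 1.25nM final.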

[7] = biological target: Ubiquitin carboxyl-terminal hydrolase 1 (Homo sapiens) (UniProt O94782); experiment: Inhibitors of USP1/UAF1: Pilot qHTS (AID 504865); further: nearly all actives have a fitted effect of over 35% in size; further: potency means the concentration at half of the fitted maximal effect;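 on activity change, negative = inhibition: rhodamine fluorescence freed from ubiquitin-rhodamine substrate followed over time; top concentration of the series differs between compounds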
Outline: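 Kinetic fluorescence assay: 1nM USP1/UAF1, 15 min compound preincubation, then 150nM Ub-Rho; 480/540 nm.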

[8] = qHTS for Inhibitors of ATXN expression: Validation of Cytotoxic Assay (AID 588349)
Outline: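 Cytotoxicity counter-screen: HEK293 cells exposed to compound titrations, 72 hr, 37 degrees C. Read-out is intracellular ATP (CellTiter Glo luminescence) as a viability measure.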

[9] = qHTS for Inhibitors of ATXN expression: Validation (AID 588378); further: series mostly up to about 57 µM; nearly all actives have a fitted effect of over 75% in size
Outline: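 Validation of ATXN2 expression inhibitors uses a cell-based luciferase fusion reporter in HEK293 cells, with 24 h compound exposure and paired viability (fluorescence) and reporter (luminescence) end-point reads.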

[10] = biological target: Thyrotropin-releasing hormone receptor (Homo sapiens) (UniProt P34981); experiment: qHTS for Small Molecule Agonists and Allosteric Enhancers of Human TRH Receptor: Validation Screen for Agonists (AID 493127;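 active means calcium activation more than 3 SD above the typical response in the agonist read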;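 further: intracellular calcium rise by fluo-8 fluorescence before TRH EC20 addition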); settings: TRH receptor agonist cell assay; at 2 µM; stronger effect = higher value
Outline: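 Read-out: intracellular calcium release measured kinetically by FDSS (fluo-8, ex 480/em 530 nm), 1 reading/s after a 10-cycle baseline. TRHR cells, 2000/well, cultured 18 h at 33.5C, dye-loaded at room temp. Compound-evoked positive calcium signal flags agonists.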

[11] = biological target: Peptidyl-prolyl cis-trans isomerase NIMA-interacting 1 (Homo sapiens) (UniProt Q13526); experiment: qHTS Validation Assay to Find Inhibitors of Pin1 (AID 504536; active means well fitted inhibition curve with a large enough effect in the polarisation, with a control signal flat, not every such curve was filed as active; the % refers to the polarisation)
Outline: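 Fluorescence polarization competition: compounds (titration) displace HiFluor-488-labeled Pin1-1b peptide from Pin1 (0.3 uM final) in pH 7.5 HEPES buffer with DTT, 10 min at room temperature; %Activity normalized to no-enzyme wells, curves fitted.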

[12] = biological target: Phosphoglycerate kinase, glycosomal (Trypanosoma brucei brucei) (UniProt P07378); experiment: qHTS Validation Assay to Find Inhibitors of Phosphoglycerate Kinase (AID 504547)
Outline: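 Compounds are pinned into the substrate/PGK mixture, and GAPDH (100nM final) is added to start the reaction by producing 1,3-BPG. After 60 minutes at room temperature, Kinase-Glo Plus is added and luminescence is measured 10 minutes later.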

[13] = biological target: Estrogen receptor (Homo sapiens) (UniProt P03372); experiment: qHTS assay for small molecule antagonists of estrogen receptor alpha signaling (AID 588513; active means well fitted curve in the direction sought with a large enough effect in the signal ratio, with a control signal flat, not every such curve was filed as active; the % refers to the signal ratio)
Outline: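 Cells were plated at 5000/well and incubated 4 h at 37 C. Compounds were added as 1:2 dilution series, duplicates. 17-beta-estradiol (0.5nM final) was added for 18 h before CCF4 detection.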

[14] = biological target: Estrogen receptor (Homo sapiens) (UniProt P03372); experiment: qHTS assay for small molecule agonists of estrogen receptor alpha signaling (AID 588514; calls by dose curve; further: nearly all actives have a fitted effect of over 70% in size)
Outline: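 Read-out: CCF4 fluorescence from a beta-lactamase reporter in ER-alpha-UAS-bla HEK 293 cells after 18 hrs of compound exposure at 37 C. Normalized to 20 nM 17-beta-estradiol (100%) and DMSO (0%).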

[15] = biological target: Androgen receptor (Homo sapiens) (UniProt P10275); experiment: qHTS assay for small molecule agonists of androgen receptor signaling (AID 588515; active means well fitted curve in the direction sought with a large enough effect in the signal ratio, with a control signal flat; the % refers to the signal ratio); settings: AR-UAS-bla HEK293, beta-lactamase ratio, agonist 16 h; stronger effect = higher value
Outline: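 Stimulation of an AR-responsive β-lactamase reporter in GripTite HEK293 cells was measured after 16 h compound exposure at 37 °C, via CCF4 fluorescence after 2 h RT. EC50 from Hill fits, normalized to R1881 at 30 nM.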

[16] = biological target: Androgen receptor (Homo sapiens) (UniProt P10275); experiment: qHTS assay for small molecule antagonists of androgen receptor signaling (AID 588516; active means well fitted curve in the direction sought with a large enough effect in the signal ratio, with a control signal flat, not every such curve was filed as active; the % refers to the signal ratio)
Outline: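 Antagonist-mode qHTS: inhibition of R1881 (10 nM)-driven beta-lactamase expression in GripTite HEK 293 cells is measured after 16 h; values are Hill-derived IC50s normalized between R1881 and DMSO wells.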

[17] = biological target: DNA dC->dU-editing enzyme APOBEC-3G (Homo sapiens) (UniProt Q9HC16); experiment: qHTS for inhibitors of Vif-A3G interactions: Validation (AID 588379)
Outline: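 Yellow fluorescence (Ex 488, Em 500-530) of Vif-coexpressing HeLa A3G-eYFP cells, scanned by Acumen cytometer, reports blocked A3G degradation. Cells plated at 700/well overnight at 37 deg C before compound addition, then a further overnight compound incubation at 37 deg C.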

Chain of Peptidyl-prolyl cis-trans isomerase NIMA-interacting 1 (Homo sapiens) (Q13526 whole entry, looked up): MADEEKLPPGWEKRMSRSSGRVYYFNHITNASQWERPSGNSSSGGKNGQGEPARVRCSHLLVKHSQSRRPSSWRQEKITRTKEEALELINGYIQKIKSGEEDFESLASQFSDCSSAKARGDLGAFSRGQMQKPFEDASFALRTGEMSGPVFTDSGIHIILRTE
Chain of Ubiquitin carboxyl-terminal hydrolase 1 (Homo sapiens) (O94782 whole entry, looked up): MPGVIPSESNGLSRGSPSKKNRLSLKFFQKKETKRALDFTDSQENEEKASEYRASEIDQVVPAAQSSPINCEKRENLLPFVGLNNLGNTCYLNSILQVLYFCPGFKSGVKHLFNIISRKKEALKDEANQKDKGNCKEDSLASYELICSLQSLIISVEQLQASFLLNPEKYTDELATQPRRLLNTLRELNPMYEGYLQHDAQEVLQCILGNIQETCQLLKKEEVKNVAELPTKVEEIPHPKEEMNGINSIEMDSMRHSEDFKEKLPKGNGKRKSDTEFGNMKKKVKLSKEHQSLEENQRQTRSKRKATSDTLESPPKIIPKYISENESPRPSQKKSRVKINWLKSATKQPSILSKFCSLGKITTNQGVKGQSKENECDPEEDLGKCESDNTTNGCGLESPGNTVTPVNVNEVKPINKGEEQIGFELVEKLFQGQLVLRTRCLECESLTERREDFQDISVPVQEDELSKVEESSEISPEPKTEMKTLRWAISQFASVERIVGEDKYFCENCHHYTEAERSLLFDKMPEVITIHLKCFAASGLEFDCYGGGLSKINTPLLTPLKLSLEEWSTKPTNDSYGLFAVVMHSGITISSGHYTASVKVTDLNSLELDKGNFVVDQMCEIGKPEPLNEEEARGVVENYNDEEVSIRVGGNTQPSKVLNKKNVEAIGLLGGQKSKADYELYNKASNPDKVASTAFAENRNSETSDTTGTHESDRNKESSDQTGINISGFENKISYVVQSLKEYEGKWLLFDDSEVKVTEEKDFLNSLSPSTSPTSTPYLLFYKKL
Chain of ATPase family AAA domain-containing protein 5 (Homo sapiens) (Q96QE3 whole entry, looked up, the tested form may be a part): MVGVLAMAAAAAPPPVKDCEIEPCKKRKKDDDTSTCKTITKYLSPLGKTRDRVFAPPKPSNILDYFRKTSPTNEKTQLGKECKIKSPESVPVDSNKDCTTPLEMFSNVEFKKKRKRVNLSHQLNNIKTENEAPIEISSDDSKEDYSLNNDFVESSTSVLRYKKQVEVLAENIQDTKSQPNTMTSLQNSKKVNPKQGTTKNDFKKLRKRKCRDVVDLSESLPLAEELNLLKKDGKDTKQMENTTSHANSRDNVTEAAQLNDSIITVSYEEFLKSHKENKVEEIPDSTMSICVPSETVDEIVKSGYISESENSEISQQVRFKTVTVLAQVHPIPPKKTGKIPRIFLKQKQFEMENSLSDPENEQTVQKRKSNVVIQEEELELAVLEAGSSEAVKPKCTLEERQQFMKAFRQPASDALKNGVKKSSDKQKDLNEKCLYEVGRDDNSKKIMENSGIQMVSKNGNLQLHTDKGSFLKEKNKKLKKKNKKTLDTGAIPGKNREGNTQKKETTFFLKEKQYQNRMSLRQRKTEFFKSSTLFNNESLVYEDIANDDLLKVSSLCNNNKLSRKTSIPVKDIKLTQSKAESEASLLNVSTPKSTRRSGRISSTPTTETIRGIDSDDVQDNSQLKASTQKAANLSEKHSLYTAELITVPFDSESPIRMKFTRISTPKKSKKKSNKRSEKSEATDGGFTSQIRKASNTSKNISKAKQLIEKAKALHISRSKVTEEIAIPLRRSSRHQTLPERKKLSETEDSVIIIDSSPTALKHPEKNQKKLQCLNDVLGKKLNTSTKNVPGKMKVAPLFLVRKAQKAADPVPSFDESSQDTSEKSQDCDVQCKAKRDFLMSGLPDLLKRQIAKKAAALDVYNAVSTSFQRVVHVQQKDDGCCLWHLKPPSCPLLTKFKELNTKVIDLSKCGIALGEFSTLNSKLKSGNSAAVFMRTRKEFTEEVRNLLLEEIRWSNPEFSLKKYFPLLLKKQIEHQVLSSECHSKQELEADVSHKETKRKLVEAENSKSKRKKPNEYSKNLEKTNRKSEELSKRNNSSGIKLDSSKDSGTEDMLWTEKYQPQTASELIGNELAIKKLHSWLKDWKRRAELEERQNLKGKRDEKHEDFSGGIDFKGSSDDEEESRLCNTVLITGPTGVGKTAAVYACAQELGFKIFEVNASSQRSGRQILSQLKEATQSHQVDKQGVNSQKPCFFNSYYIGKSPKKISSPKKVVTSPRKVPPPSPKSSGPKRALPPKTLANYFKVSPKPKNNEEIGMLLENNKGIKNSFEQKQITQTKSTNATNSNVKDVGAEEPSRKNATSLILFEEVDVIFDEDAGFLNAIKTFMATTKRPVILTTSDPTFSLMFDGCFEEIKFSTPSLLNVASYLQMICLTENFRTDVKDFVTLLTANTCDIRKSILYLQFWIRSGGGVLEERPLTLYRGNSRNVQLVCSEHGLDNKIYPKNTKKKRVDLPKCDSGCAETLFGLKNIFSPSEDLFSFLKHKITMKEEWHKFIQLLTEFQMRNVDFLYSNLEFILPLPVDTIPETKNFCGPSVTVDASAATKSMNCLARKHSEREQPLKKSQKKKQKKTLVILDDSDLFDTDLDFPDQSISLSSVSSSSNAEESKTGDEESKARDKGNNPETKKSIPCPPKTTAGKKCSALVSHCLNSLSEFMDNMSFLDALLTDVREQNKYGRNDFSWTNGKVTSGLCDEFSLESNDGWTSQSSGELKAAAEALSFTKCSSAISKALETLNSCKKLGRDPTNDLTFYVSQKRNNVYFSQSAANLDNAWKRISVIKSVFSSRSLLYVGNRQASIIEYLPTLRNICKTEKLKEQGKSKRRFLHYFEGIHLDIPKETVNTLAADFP
Chain of phosphoglycerate mutase (Leishmania major) (Q4Q090 1-553): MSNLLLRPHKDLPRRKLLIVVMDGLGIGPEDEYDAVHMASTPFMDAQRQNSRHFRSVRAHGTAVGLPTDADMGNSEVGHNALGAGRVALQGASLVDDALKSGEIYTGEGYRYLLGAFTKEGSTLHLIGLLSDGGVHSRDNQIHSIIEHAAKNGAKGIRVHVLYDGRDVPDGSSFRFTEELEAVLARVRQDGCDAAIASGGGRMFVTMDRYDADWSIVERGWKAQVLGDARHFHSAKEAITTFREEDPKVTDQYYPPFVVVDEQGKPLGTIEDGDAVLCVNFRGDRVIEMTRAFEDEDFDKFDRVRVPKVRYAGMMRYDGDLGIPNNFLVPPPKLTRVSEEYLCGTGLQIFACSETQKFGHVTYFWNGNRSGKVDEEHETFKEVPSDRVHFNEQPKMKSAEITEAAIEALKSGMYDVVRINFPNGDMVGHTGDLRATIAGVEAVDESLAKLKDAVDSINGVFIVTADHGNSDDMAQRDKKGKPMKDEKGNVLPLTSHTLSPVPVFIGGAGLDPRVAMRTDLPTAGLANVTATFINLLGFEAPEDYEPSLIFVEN
Chain of Phosphoglycerate kinase, glycosomal (Trypanosoma brucei brucei) (P07378 whole entry, looked up): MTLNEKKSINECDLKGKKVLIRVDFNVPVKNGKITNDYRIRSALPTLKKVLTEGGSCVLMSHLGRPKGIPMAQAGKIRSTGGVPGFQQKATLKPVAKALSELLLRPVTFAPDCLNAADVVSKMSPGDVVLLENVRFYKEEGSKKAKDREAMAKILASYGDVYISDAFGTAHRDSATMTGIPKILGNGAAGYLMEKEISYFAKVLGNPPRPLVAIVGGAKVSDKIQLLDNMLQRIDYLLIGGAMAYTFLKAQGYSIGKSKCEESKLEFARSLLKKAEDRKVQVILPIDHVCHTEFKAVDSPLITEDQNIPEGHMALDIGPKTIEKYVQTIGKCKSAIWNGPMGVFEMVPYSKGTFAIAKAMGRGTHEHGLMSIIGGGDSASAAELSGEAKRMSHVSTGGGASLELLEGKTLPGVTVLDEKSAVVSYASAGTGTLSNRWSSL
Chain of Galactokinase (Homo sapiens) (P51570 whole entry, looked up): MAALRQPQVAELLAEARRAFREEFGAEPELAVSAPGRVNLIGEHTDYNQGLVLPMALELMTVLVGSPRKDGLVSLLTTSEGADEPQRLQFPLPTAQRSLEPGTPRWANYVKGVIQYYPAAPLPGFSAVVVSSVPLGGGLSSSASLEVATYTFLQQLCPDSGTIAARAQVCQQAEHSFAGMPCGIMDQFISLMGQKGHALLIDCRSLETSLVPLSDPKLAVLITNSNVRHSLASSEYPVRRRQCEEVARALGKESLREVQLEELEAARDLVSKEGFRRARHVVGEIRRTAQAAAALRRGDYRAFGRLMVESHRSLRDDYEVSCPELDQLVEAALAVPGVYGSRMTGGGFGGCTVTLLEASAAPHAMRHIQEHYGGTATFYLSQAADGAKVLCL
Chain of DNA dC->dU-editing enzyme APOBEC-3G (Homo sapiens) (Q9HC16 whole entry, looked up): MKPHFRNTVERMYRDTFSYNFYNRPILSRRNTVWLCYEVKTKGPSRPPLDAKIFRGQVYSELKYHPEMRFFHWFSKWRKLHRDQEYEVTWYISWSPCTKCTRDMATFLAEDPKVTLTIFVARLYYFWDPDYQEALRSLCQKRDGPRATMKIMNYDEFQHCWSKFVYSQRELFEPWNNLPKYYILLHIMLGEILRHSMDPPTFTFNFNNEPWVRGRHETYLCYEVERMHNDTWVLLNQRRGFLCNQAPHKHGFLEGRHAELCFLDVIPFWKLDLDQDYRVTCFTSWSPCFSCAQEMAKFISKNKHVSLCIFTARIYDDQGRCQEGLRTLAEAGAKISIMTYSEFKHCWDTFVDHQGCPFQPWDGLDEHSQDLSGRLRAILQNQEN
Chain of Thyrotropin-releasing hormone receptor (Homo sapiens) (P34981 whole entry, looked up): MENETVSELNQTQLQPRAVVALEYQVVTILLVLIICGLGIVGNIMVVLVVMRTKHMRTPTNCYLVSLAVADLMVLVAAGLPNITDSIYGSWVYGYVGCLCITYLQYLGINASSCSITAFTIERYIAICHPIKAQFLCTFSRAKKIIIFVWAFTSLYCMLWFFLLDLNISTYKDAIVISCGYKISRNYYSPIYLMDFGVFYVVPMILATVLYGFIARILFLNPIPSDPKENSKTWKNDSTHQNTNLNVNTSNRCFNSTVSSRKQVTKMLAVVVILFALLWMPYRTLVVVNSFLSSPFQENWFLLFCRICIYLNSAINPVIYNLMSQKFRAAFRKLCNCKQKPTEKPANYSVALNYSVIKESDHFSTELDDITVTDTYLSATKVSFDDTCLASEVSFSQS

With `CCCCCCCC/C=C\CCCCCCCC(=O)NCc1ccc(O)c(OC)c1` the outcome [1] was “inactive”.

In the case of `O=C1NCC2(CCN(CCc3ccccc3)CC2)O1`, the outcome [1] is reported as “inactive”.

For `CCCCC/C=C\C/C=C\C/C=C\C/C=C\CCCC(=O)NCC(=O)O`, the outcome [2] was “inactive”, the outcome [3] was “inactive” and the outcome [4] was “inactive”. For the same compound, the outcome [5] was “inactive”, the outcome [6] was “inactive” and the outcome [1] was “inactive”. The Potency [7] was 18.9 µM (active), the activity change, negative = inhibition [7] was -11.7% [at 11.4 µM] and the outcome [8] was “inactive”. The outcome [9] was “inactive”.

In the case of `CC(C)c1cccc(C(C)C)c1O`, the outcome [2] is reported as “inactive”, the activation [10] is reported as -6.88% and the outcome [3] is reported as “inactive”. The outcome [4] was “inactive”, the outcome [5] was “inactive” and the outcome [11] was “inactive”. For the same compound, the outcome [12] was “inactive”, the outcome [6] was “inactive” and the outcome [1] was “inactive”. For the same compound, the Potency [7] was “inactive”, the outcome [8] was “inactive” and the outcome [9] was “inactive”. For the same compound, the outcome [13] was “inactive”, the Potency [14] was “inactive” and the activation [15] was -6.9%. For the same compound, the outcome [16] was “inactive”.

With `COc1ccc2c(c1OC)C(=O)O[C@H]2[C@@H]1c2cc3c(cc2CCN1C)OCO3` the outcome [2] was “inactive”, the outcome [3] was “inactive” and the outcome [5] was “inactive”. For the same compound, the outcome [11] was “inactive”, the outcome [12] was “inactive” and the outcome [6] was “inactive”. The outcome [1] was “inactive”, the Potency [7] was “inactive” and the outcome [8] was “inactive”. The outcome [9] was “inactive”.

In the case of `O=C(CCCN1CCC2(CC1)C(=O)NCN2c1ccccc1)c1ccc(F)cc1`, the outcome [3] is reported as “inactive”, the outcome [4] is reported as “inactive” and the outcome [5] is reported as “inactive”. For the same compound, the outcome [11] was “inactive”, the outcome [12] was “inactive” and the outcome [6] was “inactive”. For the same compound, the Potency [7] was “inactive”, the outcome [9] was “inactive” and the outcome [17] was “inactive”.

With `Nc1ncnc2c1ncn2[C@@H]1O[C@H](CO)[C@@H](O)[C@H]1O` the outcome [1] was “inactive”.

In the case of `Clc1ccc2nsnc2c1NC1=NCCN1`, the outcome [1] is reported as “inactive”.

In the case of `Cc1scc2c1N(C(=O)CN1CCN(C)CC1)c1ccccc1NC2=O`, the outcome [1] is reported as “inactive”.

In the case of `CC(C)(Oc1ccc(C2CC2(Cl)Cl)cc1)C(=O)O` (configuration not stated), the outcome [1] is reported as “inactive”.

With `Nc1nc2ccc(OC(F)(F)F)cc2s1` the outcome [1] was “inactive”.

In the case of `COc1ccc(C2CNC(=O)C2)cc1OC1CCCC1` (configuration not stated), the outcome [1] is reported as “inactive”.

For `Cc1ncsc1CCCl`, the outcome [2] was “inactive”, the outcome [3] was “inactive” and the outcome [11] was “inactive”. For the same compound, the outcome [12] was “inactive”, the outcome [6] was “inactive” and the outcome [1] was “inactive”. For the same compound, the Potency [7] was “inactive”, the outcome [8] was “inactive” and the outcome [9] was “inactive”. For the same compound, the outcome [17] was “inactive”.

For `O=c1[nH]oc2c1CCNC2`, the outcome [2] was “inactive”, the outcome [3] was “inactive” and the outcome [5] was “inactive”. For the same compound, the outcome [11] was “inactive”, the outcome [12] was “inactive” and the outcome [6] was “inactive”. The outcome [1] was “inactive”, the Potency [7] was “inactive” and the outcome [8] was “inactive”. For the same compound, the outcome [9] was “inactive” and the outcome [17] was “inactive”.

In the case of `CCC1(c2ccc(N)cc2)CCC(=O)NC1=O` (configuration not stated), the outcome [2] is reported as “inactive”, the activation [10] is reported as 1.56% and the outcome [3] is reported as “inactive”. For the same compound, the outcome [4] was “inactive”, the outcome [5] was “inactive” and the outcome [12] was “inactive”. For the same compound, the outcome [6] was “inactive”, the outcome [1] was “inactive” and the Potency [7] was “inactive”. For the same compound, the outcome [8] was “inactive” and the outcome [9] was “inactive”.

For `CN(C)CCOC(=O)COc1ccc(Cl)cc1`, the outcome [1] was “inactive”.

For `CC(C)N(CCC(C(N)=O)(c1ccccc1)c1ccccn1)C(C)C` (configuration not stated), the outcome [2] was “inactive”, the outcome [3] was “inactive” and the outcome [4] was “inactive”. For the same compound, the outcome [5] was “inactive”, the outcome [11] was “inactive” and the outcome [12] was “inactive”. The outcome [6] was “inactive”, the outcome [1] was “inactive” and the Potency [7] was “inactive”. For the same compound, the outcome [8] was “inactive” and the outcome [9] was “inactive”.
